This is an account of results in PubChem BioAssay (NCI).

The panel holds about 83,000 compounds, 20% with a hit somewhere; the sample as a whole holds those more often.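 The test compound was applied at a single concentration to cells in 96-well plates for 48 hours, and percent growth was recorded.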 Values without a mark were called inactive. Active and inactive are the calls of the source. Rule for the calls: active = growth percent below 10; inactive = the rest.

Some test systems named below: NCI-H23 lung; NCI-H226 lung; NCI-H322M lung; HOP-62 NSCLC; NCI-H460 lung; HOP-92 NSCLC; NCI-H522 lung; A549/ATCC NSCLC; 786-0 renal; COLO 205 colon; DU-145 prostate; K-562 leukemia; MALME-3M melanoma; MDA-MB-231 breast; RXF 393 renal; SF-268 CNS; SF-295 CNS; SF-539 CNS; UACC-257 melanoma; M14 melanoma.
Holding throughout (test): NCI-60 one-dose screen, 48 h (100 = growth as untreated, 0 = no growth, -100 = all killed)
Holding throughout (details): 10 µM unless noted

`CC12CC[C@@H]3[C@]4(C)COC(c5c(F)cccc5F)O[C@@H]4CC[C@@]3(C)[C@@H]1CC(C1=CCOC1=O)O2` (stereo not given in full): the growth was 62.1% in the assay with NCI-H23 lung; 63.6% with NCI-H226 lung; 79.9% in the assay on NCI-H322M lung; 56.2% with HOP-62 NSCLC; 96.3% in the assay with NCI-H460 lung; -3.83% (active) in the assay with HOP-92 NSCLC. For the same compound, the growth with NCI-H522 lung is 55.4%; in the assay on A549/ATCC NSCLC, 70.3%; in the assay with 786-0 renal, 46.8%; in the assay on COLO 205 colon, 91.7%; in the assay with DU-145 prostate it was 76.6%; with K-562 leukemia, 66.6%. For the same compound, the growth with MALME-3M melanoma was 60.4%; in the assay with MDA-MB-231 breast, 36.5%; in the assay with RXF 393 renal it was 83.8%; in the assay on SF-268 CNS it was 70.3%; with SF-295 CNS it was 69.1%; in the assay on SF-539 CNS, 33.8%. The growth in the assay with UACC-257 melanoma is 64.6%; in the assay with M14 melanoma, 66.5%.
Consider `COc1ccc(-c2nc(SC(C)C)nc(NCCc3c[nH]c4ccccc34)c2C#N)cc1`, for which the growth in the assay with NCI-H23 lung is 45.6%; in the assay with NCI-H226 lung, 40.8%; in the assay on NCI-H322M lung, 87.7%; in the assay with HOP-62 NSCLC, 51.5%; with NCI-H460 lung, 24.1%; in the assay with HOP-92 NSCLC, 39%. Further, the growth in the assay on NCI-H522 lung was 35.8%; in the assay with A549/ATCC NSCLC, 47.1%; in the assay with 786-0 renal, 30.3%; in the assay with COLO 205 colon, 45.7%; in the assay with DU-145 prostate, 54%; with K-562 leukemia, 14.5%. The growth was 78.8% in the assay on MALME-3M melanoma; 26.6% in the assay with MDA-MB-231 breast; -20.3% (active) in the assay with RXF 393 renal; 49.8% with SF-268 CNS; 33.6% with SF-295 CNS; 42.7% with SF-539 CNS. In addition, the growth was 82.5% with UACC-257 melanoma and 55.7% in the assay on M14 melanoma.
As for `COc1ccc(N2N=C(c3ccc4c(c3)OCO4)CC2c2cccc(NC(=O)CCCNS(=O)(=O)c3ccc(F)cc3)c2)cc1` (stereo not given), the growth in the assay with NCI-H23 lung was 73.7%; with NCI-H226 lung it was 67.2%; in the assay with NCI-H322M lung it was 76.1%; in the assay on HOP-62 NSCLC it was 82.4%; with NCI-H460 lung it was 50.6%; in the assay with HOP-92 NSCLC, 90.4%. The growth in the assay with NCI-H522 lung is -7.84% (active); in the assay with A549/ATCC NSCLC, 49.1%; in the assay on 786-0 renal, 62.5%; in the assay on COLO 205 colon it was 65.3%; with DU-145 prostate, 80.3%; in the assay on K-562 leukemia, 35.5%. In addition, the growth was 77.6% in the assay on MALME-3M melanoma; 50.2% in the assay with MDA-MB-231 breast; 66.9% in the assay on RXF 393 renal; 52.8% in the assay with SF-268 CNS; 49.2% with SF-295 CNS; 74.9% in the assay on SF-539 CNS. Further, the growth in the assay with UACC-257 melanoma is 75.7%; in the assay on M14 melanoma it was 49.5%.
For the compound `S=C(Nc1ccc(OCc2nc3ccccc3[nH]2)cc1)NC1CCCCC1`, the growth with NCI-H23 lung is 101%; in the assay on NCI-H226 lung it was 105%; with NCI-H322M lung, 106%; with HOP-62 NSCLC, 95.1%; in the assay with NCI-H460 lung, 125%; in the assay with HOP-92 NSCLC, 109%. The growth was 51.7% with NCI-H522 lung; 105% in the assay with A549/ATCC NSCLC; 93% with 786-0 renal; 110% with COLO 205 colon; 98.4% in the assay with DU-145 prostate; 108% with K-562 leukemia. In addition, the growth in the assay with MALME-3M melanoma is 67.6%; in the assay with MDA-MB-231 breast it was 100%; in the assay on RXF 393 renal, 147%; in the assay on SF-268 CNS, 106%; in the assay on SF-295 CNS, 74.4%; in the assay on SF-539 CNS, 79.5%. Moreover, the growth is 95.5% with UACC-257 melanoma and 105% in the assay with M14 melanoma.
With `C/C(=N\N=C1/C(=O)Nc2ccccc21)c1ccc2c(c1)Nc1ccccc1S2`, the growth with NCI-H23 lung was 34.8%; in the assay with NCI-H226 lung, 56.3%; in the assay with NCI-H322M lung, 71.3%; with HOP-62 NSCLC it was 82.9%; in the assay on NCI-H460 lung, 43.8%; in the assay on HOP-92 NSCLC it was 82.7%. The growth in the assay on NCI-H522 lung was 43.7%; in the assay with A549/ATCC NSCLC it was 66.9%; in the assay on 786-0 renal, 71.4%; in the assay on COLO 205 colon, 52.6%; in the assay with DU-145 prostate it was 53.2%; with K-562 leukemia, 31.8%. The growth was 35.5% in the assay on MALME-3M melanoma; 39% with MDA-MB-231 breast; 96.1% in the assay on RXF 393 renal; 55.3% in the assay with SF-268 CNS; 57.8% with SF-295 CNS; 71.7% in the assay on SF-539 CNS. Besides, the growth in the assay with UACC-257 melanoma was 27.5%; with M14 melanoma, 65%.
As to `Cc1cc(=O)oc2cc(OCCOc3ccc(/C=C/C(=O)Nc4ccccc4N)cc3)ccc12`, the growth in the assay with NCI-H23 lung was 46.5%; with NCI-H226 lung, 24.8%; with NCI-H322M lung, 63%; with HOP-62 NSCLC, 24.1%; with NCI-H460 lung, 19.5%; in the assay with HOP-92 NSCLC, 31%. Also, the growth in the assay on NCI-H522 lung was 3.88% (active); with A549/ATCC NSCLC it was 30.3%; in the assay on 786-0 renal, 23.4%; in the assay with COLO 205 colon, -24.8% (active); with DU-145 prostate, 35.9%; in the assay on K-562 leukemia, 21.1%. For the same compound, the growth in the assay on MALME-3M melanoma was 48.6%; in the assay with MDA-MB-231 breast, -16.1% (active); with RXF 393 renal, 31%; in the assay on SF-268 CNS, 27.9%; with SF-295 CNS, 30.6%; with SF-539 CNS, 18.9%. For the same compound, the growth is 30.3% in the assay on UACC-257 melanoma and 54.2% in the assay on M14 melanoma.
Consider `C=C1CCC2C3(C)COC(c4ccccc4F)OC3CCC2(C)C1CC(O)C1=CCOC1=O` (stereo not given), for which the growth with NCI-H23 lung was 80%; in the assay on NCI-H226 lung, 83.6%; in the assay with NCI-H322M lung it was 99.5%; in the assay on HOP-62 NSCLC, 88.2%; in the assay on NCI-H460 lung, 82.3%; with HOP-92 NSCLC it was 55.5%. In addition, the growth in the assay with NCI-H522 lung is -50.3% (active); with A549/ATCC NSCLC it was 67.7%; in the assay on 786-0 renal, 14.7%; in the assay on COLO 205 colon, 22.5%; in the assay on DU-145 prostate, 67.2%; in the assay with K-562 leukemia, 21.3%. Besides, the growth in the assay on MALME-3M melanoma is 92.9%; in the assay on MDA-MB-231 breast it was 77.7%; in the assay with RXF 393 renal it was 50.7%; with SF-268 CNS it was 103%; in the assay on SF-295 CNS it was 77.2%; in the assay with SF-539 CNS it was 16.3%. In addition, the growth in the assay on UACC-257 melanoma is 75.1%; in the assay on M14 melanoma it was 26.5%.
On to `CC(=O)Nc1ccc(C(=O)NC(=S)Nc2ccc(S(N)(=O)=O)cc2)cc1`, for which the growth in the assay with NCI-H23 lung is 94.4%; in the assay on NCI-H226 lung, 81.9%; in the assay on NCI-H322M lung, 92.4%; in the assay with HOP-62 NSCLC, 90.8%; in the assay with NCI-H460 lung, 102%; in the assay with HOP-92 NSCLC, 95.4%. In addition, the growth with NCI-H522 lung is 73.7%; in the assay with A549/ATCC NSCLC it was 99.2%; in the assay on 786-0 renal, 95.5%; in the assay on COLO 205 colon, 105%; in the assay with DU-145 prostate it was 105%; in the assay with K-562 leukemia it was 86.6%. For the same compound, the growth in the assay on MALME-3M melanoma is 89.9%; in the assay on MDA-MB-231 breast, 99.3%; with RXF 393 renal, 93.2%; with SF-268 CNS, 97.1%; in the assay on SF-295 CNS it was 102%; in the assay on SF-539 CNS it was 90.7%. For the same compound, the growth is 95.2% with UACC-257 melanoma and 93.6% in the assay with M14 melanoma.
